Screens as filed in PubChem.
This is a sample that favours compounds with a hit; in the whole collection about 10% have one here.
NS1 function inh – qHTS Assay for Inhibitors of Influenza NS1 Protein Function. hit rate 0.4% among 270,000. Potency, µM (series often up to 46.1 µM), without a hit: at the top dose activity, positive = more growth. AID 2326, 2010; note: actives are rising curves; nearly all actives have a fitted effect of over 50% in size
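S. cerevisiae expressing influenza A NS1, grown in glucose, washed, then diluted 1:100 into pH 6.0 -URA galactose medium with 23 nl compound. Growth recovery read as OD600; NS1-free strain serves as control.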
Pf growth 96h – Primary qHTS for delayed death inhibitors of the malarial parasite plastid, 96 hour incubation; hit rate 6.9% among 320,000; AID 504834, 2011; P. falciparum luciferase reporter growth, 96 h; Potency, µM (titrated, usually from 28.7 µM), without a hit: top-dose activity change, negative = inhibition, hits mostly inhibitors; active = well fitted inhibition curve with a large enough effect; inconclusive = small, poorly fitted or top-dose-only effect, or another doubt; inactive = no such curve, though single readings can be large or run the other way; note: % is set by controls: 0 for no effect and ±100 for the full control effect
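Infected RBCs, 2% Hct / 0.05% parasitemia final; luciferase-reporter P. falciparum; cpd 96 h, 37 C, 5% CO2; luciferase detection reagent; luminescence.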
Pf growth 48h – Primary qHTS for delayed death inhibitors of the malarial parasite plastid, 48 hour incubation | hit rate 5.9% among 310,000 | Potency, µM (top dose mostly 28.7 µM), for the others: at the highest dose activity change, negative = inhibition, most hits filed as inhibitors | P. falciparum luciferase growth in erythrocytes, 48 h | AID 504832, 2011; active = well fitted inhibition curve with a large enough effect; inconclusive = small, poorly fitted or top-dose-only effect, or another doubt; inactive = no such curve, though single readings can be large or run the other way; note: % is set by controls: 0 for no effect and ±100 for the full control effect
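Luminescence readout; reporter = integrated firefly luciferase in P. falciparum. RBC culture at 2% hematocrit, 0.1% parasitemia final, 37 C/5% CO2; decreased signal taken as growth inhibition.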
SARS PLpro yeast – qHTS of Yeast-based Assay for SARS-CoV PLP; S. cerevisiae expressing SARS-CoV PLpro, growth rescue; AID 485353, 2010; Potency, µM (doses to about 32.9 µM), for inactives: top-dose activity, positive = growth rescue, hits mostly activators; hit rate 0.19% among 330,000; note: 0% is about no effect; nearly all actives have a fitted effect of over 55% in size
Active calls of the source: *; ? = inconclusive; · = not tested or not shown; [ ] = dose if it differs, or a comment. Unless noted, calls come from the whole dose curve. Potency is the fitted concentration of half-maximal effect.

SMILES | NS1 function inh | Pf growth 96h | Pf growth 48h | SARS PLpro yeast
CCc1noc(C)c1C(=O)N1CCN(S(=O)(=O)c2ccc(Cl)s2)CC1 | · | 28.9% | ? | 3.3%
COc1ccc(CNC(=O)Cn2nc(C(F)(F)F)cc2C)cc1 | 0.2% | 13.1µM* | 0.2% | 0.9%
C#CCNC(=O)C1=C[C@H](c2coc3ccccc3c2=O)[C@@H](CCCO)[C@H](OCC)O1 | -3.8% | -16.1% | 4.4% | -1.2%
O=C(CC1SC(=O)N(c2ccccc2)C1=O)Nc1ccccc1 (stereo unspecified) | -91.0% | · | 43.3% | -16.9%
CC(=O)Nc1ccc(S(=O)(=O)NC2(C(F)(F)F)C(=O)Nc3c2c(=O)[nH]c(=O)n3Cc2ccco2)cc1 (stereo unspecified) | · | -7.1% | 6.3% | -0.3%
COc1cc(CNC(C)c2ccccc2)c(Br)cc1OCC(N)=O (stereo unspecified) | -5.0% | 8.28µM* | · | -5.9%
C[N+]1(CC2COC(c3ccccc3)(C3CCCCC3)O2)CCCCC1 (stereo unspecified) | · | 5.86µM* | 1.07µM* | ·
CCOc1ccc(-n2cc(C(=O)c3cc(Cl)ccc3O)cc(C#N)c2=O)cc1 | · | ? | -25.7% | -8.6%
O=C(NNc1c2ccccc2nc2ccccc12)C(O)c1ccccc1 (stereo unspecified) | -42.1% | 0.415µM* | ? | -2.8%
CCOCCn1c(CN(C)Cc2ccccc2)nc2c1c(=O)n(C)c(=O)n2C | -5.9% | 17.5% | -6.3% | -11.9%
c1ccc(CSc2ncn[nH]2)nc1 | -1.0% | 5.22µM* | 5.6% | -0.6%
C=CCNc1nc(N2CCCC2)nc2ccccc12 | -18.3% | · | 5.22µM* | -4.0%
Cc1ccc(Nc2nc(-c3ccc(S(=O)(=O)N4CCOCC4)cc3)cs2)cc1Cl | 11.4% | -10.5% | 10.4µM* | 2.3%
CC(=O)O[C@@]12CO[C@@H]1C[C@H](OC1OCC(O)C(O)C1O)[C@@]1(C)C(=O)[C@H](O)C3=C(C)[C@@H](OC(=O)[C@H](O)[C@@H](NC(=O)c4ccccc4)c4ccccc4)C[C@@](O)([C@@H](OC(=O)c4ccccc4)C12)C3(C)C (stereo partly specified) | -64.4% | 0.037µM* | ? | -8.2%
CCOC(=O)N1CCN(C(=O)c2ccc3c(=O)n(CCc4ccccc4)c(=S)[nH]c3c2)CC1 | -16.1% | 8.28µM* | ? | -3.9%
COC(=O)c1ccc(NC(=O)C(=O)c2cn(CC(=O)N3CCOCC3)c3ccccc23)cc1 | 3.3% | ? | 13.7% | -3.2%
O=C(Nc1cccc(F)c1)C1CC(=O)N(c2ccc(Br)cc2)C1 (stereo unspecified) | -15.8% | ? | ? | 4.0%
Cc1cc(NC(=O)C2C3C(=O)N(c4cccnc4)C(C(=O)NC(C)(C)C)C34C=CC2(C)O4)no1 (stereo unspecified) | 4.0% | 13.1µM* | -11.2% | 0.3%
CS(=O)(=O)c1ccc(Cl)c(NC(=O)C2CCCN(C(=O)c3ccc(Cl)cc3)C2)c1 (stereo unspecified) | · | -28.0% | ? | 0.4%
C[C@@]12CCC=C[C@H]1[C@H](c1ccc(/C=C/c3ccccc3)cc1F)N(Cc1ccccc1)C2=O | 19.9% | ? | 11.7µM* | -1.5%
CCN1CCc2c(sc(N)c2C#N)C1 | 1.1% | · | ? | 6.2%
O=C(CNC(=O)c1ccccc1)NCC(c1ccco1)N1CCCC1 (stereo unspecified) | · | · | · | 13.5%
Cc1ccccc1NS(=O)(=O)c1cc(OCC(N)=O)c(C)cc1Cl | -1.9% | 10.4µM* | 55.3% | -1.1%
COc1ccc(NC(=O)N2CCCC2C(=O)Nc2ccc(C)cc2C)cc1 (stereo unspecified) | -12.7% | 5.7% | 0.5% | 1.7%
c1ccc(C2CC(c3cccs3)=NN2c2ccccc2)cc1 (stereo unspecified) | 1.2% | 10.4µM* | 10.4µM* | 0.0%
SMILES | NS1 function inh | Pf growth 96h | Pf growth 48h | SARS PLpro yeast
CCCn1c(N)c(N(C)C)c(=O)n(CC(=O)Nc2ccc(OC(F)(F)F)cc2)c1=O | 0.2% | 10.4µM* | -2.4% | 1.7%
COc1ccc(CN(C)C2c3ccccc3-c3ccccc32)cc1 | -6.6% | 11.7µM* | ? | -8.8%
Cc1c(C(=O)N2c3ccccc3Sc3ccccc32)cccc1[N+](=O)[O-] | 3.9% | ? | ? | -0.4%
C[C@H](Cn1cnc2c(N)ncnc21)OCP(=O)(O)O | · | -13.3% | 7.8% | ·
CCCCn1c(O)c(C=NC2CC3CCC2(C)C3(C)C)c(=O)[nH]c1=O (stereo unspecified) | -45.8% | ? | 10.4µM* | 0.6%
CCOCCCn1cc(C(=O)c2cc(Br)ccc2O)cc(C#N)c1=O | · | ? | 5.22µM* | -3.8%
CC(OC(=O)Cn1ccccc1=O)C(=O)Nc1cc(Cl)cc(Cl)c1 (stereo unspecified) | · | · | · | -3.1%
O=C(CSc1ccccc1)NN1C(=O)c2ccccc2C1=O | 10.5% | 9.28µM* | 1.3% | -0.7%
CCOc1ccccc1N1CC(C(=O)NC2CCCCCC2)CC1=O (stereo unspecified) | · | · | · | -0.1%
CCC(O)C1CCN(C(=O)c2cc(COc3ccc(F)cc3F)on2)CC1 (stereo unspecified) | -27.4% | 1.0% | 12.4% | -0.2%
Cc1ccc(Cl)cc1Nc1nc(-c2sc(NC(=O)c3ccccc3)nc2C)cs1 | 20.7% | 2.62µM* | 2.08µM* | 2.8%
COc1ccc(C(C(=O)NC2CCCC2)N(Cc2cccnc2)C(=O)Cc2cccs2)cc1OC (stereo unspecified) | 3.8% | -8.2% | -14.0% | -1.8%
O=C(Nc1c(C(=O)N2CCOCC2)cnn1-c1ccccc1)c1ccc(F)cc1 | -8.1% | 24.8% | 9.8% | 5.7%
CC(NC(=O)c1ccccc1NC(=O)CN1CCN(c2ccccc2O)CC1)c1ccccc1 (stereo unspecified) | · | 13.1µM* | 5.86µM* | -5.6%
CCOC(=O)c1cccc(NC(=O)c2ccc(NC(=O)C3CCCO3)cc2)c1 (stereo unspecified) | -1.2% | 7.38µM* | ? | -3.4%
COc1cc([C@@H]2c3cc4c(cc3[C@@H](O)[C@H]3COC(=O)[C@H]23)OCO4)cc(OC)c1O[Si](C)(C)C(C)(C)C | 3.1% | 8.28µM* | 7.38µM* | -2.0%
O=Cc1ccc(O)c2ncccc12 | -84.4% | ? | 6.57µM* | -6.8%
CCn1cc(C(=O)O)c(=O)c2cc(F)c(N3CCN(C(=S)NC(=O)c4ccccc4Cl)CC3)cc21 | 5.0% | ? | 5.22µM* | 1.5%
COc1cc(CNC(=O)C2CCC(=O)N(C3CCCCCC3)C2)cc(OC)c1 (stereo unspecified) | -0.2% | ? | 29.8% | -1.1%
COc1ccc(CN2CCNC(=O)C2CC(=O)N(C)Cc2nccn2C)cc1OC (stereo unspecified) | 1.1% | 2.9% | 8.7% | 1.5%
CCN(CC(=O)NCc1cccs1)S(=O)(=O)c1ccc(F)c(F)c1F | · | ? | -6.3% | ·
Cc1ccc(N(C)S(=O)(=O)c2cccc(C(=O)Nc3ccc(N4CCOCC4)cc3)c2)cc1 | · | 10.4µM* | ? | 18.7%
OC1CCCN(CC(O)COC(c2ccc(F)cc2)c2ccc(F)cc2)C1 (stereo unspecified) | -2.5% | 2.08µM* | 2.62µM* | 2.4%
CCc1ccccc1NC(=O)C1COc2ccccc2O1 (stereo unspecified) | 0.7% | 2.94µM* | ? | 3.0%
Cc1cc(C)c(NC(=O)CCCCCNC2CCCCC2)c(C)c1 | -7.7% | 13.1µM* | 4.0% | -6.2%
COc1cc(C(Nc2ccc(S(=O)(=O)N3CCC(C)CC3)cc2)C(=O)NCC2CCCO2)cc(OC)c1OC (stereo unspecified) | 3.0% | ? | 13.1µM* | -1.0%
CC1CC(C)CN(C(=O)CN(C)S(=O)(=O)c2ccc3c(c2)c(=O)n(C)c(=O)n3C)C1 (stereo unspecified) | -5.5% | 32.4% | -15.9% | 4.9%
CC(OC(=O)CCOc1ccccc1)C(=O)NC1CC1 (stereo unspecified) | · | 8.1% | ? | -0.1%
Clc1cccc(OCCN2CCNCC2)c1 | 3.9% | 50.6% | ? | 10.1%
